# Article PMC7862700, “An all-to-all approach to the identification of sequence-specific readers for epigenetic DNA modifications on cytosine”
# Columns and labels:
# Assay in all cases: DAPPL (digital affinity profiling via proximity ligation, sequencing); 10 mM Tris-HCl pH 7.5, 50 mM NaCl, 1 mM DTT, 4% glycerol, room temperature, 30 min; GST-TFs on glutathione beads, 16-mer random dsDNA library, 0.1% formaldehyde crosslink after washing; high values mean tight binding
# FEV = target: T1, FEV (Homo sapiens, UniProt Q99581 1-238); details: protein: recombinant; tags: N-terminal GST; dsDNA, one strand shown
# T1 sequence: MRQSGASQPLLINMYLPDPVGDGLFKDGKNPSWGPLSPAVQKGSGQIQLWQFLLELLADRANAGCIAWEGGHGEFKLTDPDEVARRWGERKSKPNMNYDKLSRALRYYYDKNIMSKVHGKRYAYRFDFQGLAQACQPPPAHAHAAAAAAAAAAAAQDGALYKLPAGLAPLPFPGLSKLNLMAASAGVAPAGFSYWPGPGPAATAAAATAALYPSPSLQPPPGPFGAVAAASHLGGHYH
# Method in brief: (§1)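 Binding signal is given per hexamer as its read frequency for a factor divided by its frequency in the tag-only sample. GST-fused human transcription factors were expressed in yeast, captured on glutathione beads, barcoded with DNA and pooled with that sample, then incubated with 200 nmole of a 16-mer random double-stranded DNA library in Tris/NaCl/DTT/glycerol buffer for 30 min at room temperature. The pools were then washed, crosslinked, proximity-ligated, amplified by PCR and sequenced on an Illumina NextSeq500.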
# ETV5 = ETV5 (Homo sapiens, UniProt P41161 1-510); details: protein: recombinant; tags: N-terminal GST; dsDNA, one strand shown
# ETV5, sequence (P41161 whole entry): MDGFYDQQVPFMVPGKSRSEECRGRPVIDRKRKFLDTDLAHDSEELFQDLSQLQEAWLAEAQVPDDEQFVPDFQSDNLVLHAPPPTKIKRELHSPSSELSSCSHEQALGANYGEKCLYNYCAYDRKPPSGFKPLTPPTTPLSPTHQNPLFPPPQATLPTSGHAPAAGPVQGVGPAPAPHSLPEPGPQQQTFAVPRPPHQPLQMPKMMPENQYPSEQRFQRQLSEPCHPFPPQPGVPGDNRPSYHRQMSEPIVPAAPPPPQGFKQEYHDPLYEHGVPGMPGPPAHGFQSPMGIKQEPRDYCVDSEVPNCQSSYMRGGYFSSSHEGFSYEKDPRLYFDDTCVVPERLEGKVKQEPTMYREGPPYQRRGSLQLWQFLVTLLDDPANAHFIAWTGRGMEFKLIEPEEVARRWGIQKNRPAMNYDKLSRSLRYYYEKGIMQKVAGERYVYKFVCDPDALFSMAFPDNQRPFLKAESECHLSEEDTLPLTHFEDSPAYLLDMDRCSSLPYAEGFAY
# Method in brief: as §1
# HSF1 = HSF1 (Homo sapiens, UniProt Q00613 1-529); details: protein: recombinant; tags: N-terminal GST; chain copies: 3; dsDNA, one strand shown
# HSF1, sequence (Q00613 whole entry): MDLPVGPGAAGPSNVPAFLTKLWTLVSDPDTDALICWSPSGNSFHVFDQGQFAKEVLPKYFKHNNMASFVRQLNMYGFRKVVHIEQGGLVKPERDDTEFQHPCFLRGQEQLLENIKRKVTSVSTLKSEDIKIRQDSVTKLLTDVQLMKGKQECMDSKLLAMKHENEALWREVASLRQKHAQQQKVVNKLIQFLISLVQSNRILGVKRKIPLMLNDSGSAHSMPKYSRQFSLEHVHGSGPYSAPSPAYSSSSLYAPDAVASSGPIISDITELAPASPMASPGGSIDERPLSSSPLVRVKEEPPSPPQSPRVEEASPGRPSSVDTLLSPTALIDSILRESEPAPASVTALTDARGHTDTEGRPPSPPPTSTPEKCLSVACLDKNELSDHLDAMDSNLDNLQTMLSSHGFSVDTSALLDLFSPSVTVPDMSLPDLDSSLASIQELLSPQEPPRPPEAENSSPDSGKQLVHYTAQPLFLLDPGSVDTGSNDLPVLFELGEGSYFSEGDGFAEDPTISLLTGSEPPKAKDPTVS
# Method in brief: as §1
# SPIC = target: T2, SPIC (Homo sapiens, UniProt Q8N5J4 1-248); details: protein: recombinant; tags: N-terminal GST; dsDNA, one strand shown
# T2 sequence: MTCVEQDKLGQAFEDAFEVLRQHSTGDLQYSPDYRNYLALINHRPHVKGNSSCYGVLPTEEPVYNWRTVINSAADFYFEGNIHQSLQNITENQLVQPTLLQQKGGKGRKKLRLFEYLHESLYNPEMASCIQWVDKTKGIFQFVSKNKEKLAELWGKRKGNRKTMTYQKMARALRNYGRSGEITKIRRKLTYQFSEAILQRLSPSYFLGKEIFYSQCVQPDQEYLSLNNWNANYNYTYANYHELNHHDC
# Method in brief: as §1
# ELF4 = ELF4 (Homo sapiens, UniProt Q99607 1-663); details: protein: recombinant; tags: N-terminal GST; dsDNA, one strand shown
# ELF4, sequence (Q99607 whole entry): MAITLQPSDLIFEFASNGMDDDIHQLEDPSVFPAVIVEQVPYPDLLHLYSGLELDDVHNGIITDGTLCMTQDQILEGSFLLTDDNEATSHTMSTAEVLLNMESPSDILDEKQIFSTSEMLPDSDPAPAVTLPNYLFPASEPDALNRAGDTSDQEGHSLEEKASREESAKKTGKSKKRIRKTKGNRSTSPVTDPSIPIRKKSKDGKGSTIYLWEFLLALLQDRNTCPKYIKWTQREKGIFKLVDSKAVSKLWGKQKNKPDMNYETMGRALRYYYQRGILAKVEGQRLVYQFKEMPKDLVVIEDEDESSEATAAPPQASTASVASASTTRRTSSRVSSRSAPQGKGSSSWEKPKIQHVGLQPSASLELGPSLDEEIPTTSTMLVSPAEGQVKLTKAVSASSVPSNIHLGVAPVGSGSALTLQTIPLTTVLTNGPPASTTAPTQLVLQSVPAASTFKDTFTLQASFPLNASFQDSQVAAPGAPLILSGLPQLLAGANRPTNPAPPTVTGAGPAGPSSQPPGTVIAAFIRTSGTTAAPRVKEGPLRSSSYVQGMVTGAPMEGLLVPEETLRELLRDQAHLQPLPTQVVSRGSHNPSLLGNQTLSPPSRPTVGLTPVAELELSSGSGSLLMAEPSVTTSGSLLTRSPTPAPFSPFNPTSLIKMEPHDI
# Method in brief: as §1
# ELK4 = target: T3, ELK4 (Homo sapiens, UniProt P28324-2 1-405); details: protein: recombinant; tags: N-terminal GST; dsDNA, one strand shown
# T3 sequence: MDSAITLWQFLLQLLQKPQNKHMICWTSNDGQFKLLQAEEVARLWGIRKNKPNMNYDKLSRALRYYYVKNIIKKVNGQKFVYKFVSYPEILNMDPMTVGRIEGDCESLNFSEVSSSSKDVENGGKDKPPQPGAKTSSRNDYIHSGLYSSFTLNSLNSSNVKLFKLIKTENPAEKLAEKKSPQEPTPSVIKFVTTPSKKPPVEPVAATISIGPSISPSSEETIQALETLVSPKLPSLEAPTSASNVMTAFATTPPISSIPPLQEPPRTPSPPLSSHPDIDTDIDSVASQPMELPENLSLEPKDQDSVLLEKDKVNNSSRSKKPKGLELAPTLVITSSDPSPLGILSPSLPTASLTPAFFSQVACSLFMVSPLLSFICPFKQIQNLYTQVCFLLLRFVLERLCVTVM
# Method in brief: as §1
# ETV2 = target: T4, ETV2 (Homo sapiens, UniProt O00321 1-342); details: protein: recombinant; tags: N-terminal GST; dsDNA, one strand shown
# T4 sequence: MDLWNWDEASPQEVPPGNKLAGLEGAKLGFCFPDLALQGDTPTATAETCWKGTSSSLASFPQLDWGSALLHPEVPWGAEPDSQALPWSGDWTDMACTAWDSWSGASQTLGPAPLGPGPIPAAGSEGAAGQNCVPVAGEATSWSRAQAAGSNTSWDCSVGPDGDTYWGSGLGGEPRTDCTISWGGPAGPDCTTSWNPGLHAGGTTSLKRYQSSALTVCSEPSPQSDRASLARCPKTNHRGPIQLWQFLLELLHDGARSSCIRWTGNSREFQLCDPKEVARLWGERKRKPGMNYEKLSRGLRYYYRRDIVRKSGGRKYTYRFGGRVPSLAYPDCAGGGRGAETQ
# Method in brief: as §1
# ELF3 = target: T5, ELF3 (Homo sapiens, UniProt P78545 1-371); details: protein: recombinant; tags: N-terminal GST; dsDNA, one strand shown
# T5 sequence: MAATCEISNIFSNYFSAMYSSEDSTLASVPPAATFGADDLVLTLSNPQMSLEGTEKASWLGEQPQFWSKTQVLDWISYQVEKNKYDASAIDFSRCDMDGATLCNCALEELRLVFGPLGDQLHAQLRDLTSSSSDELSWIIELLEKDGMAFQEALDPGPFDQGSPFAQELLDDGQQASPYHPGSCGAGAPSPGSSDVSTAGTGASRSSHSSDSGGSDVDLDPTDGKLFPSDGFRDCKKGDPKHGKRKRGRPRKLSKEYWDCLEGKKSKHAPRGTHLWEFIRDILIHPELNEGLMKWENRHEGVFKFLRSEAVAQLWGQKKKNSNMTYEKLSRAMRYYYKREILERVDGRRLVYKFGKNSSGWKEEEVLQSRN
# Method in brief: as §1
# CRX = CRX (Homo sapiens, UniProt O43186 1-299); details: protein: recombinant; tags: N-terminal GST; dsDNA, one strand shown
# CRX, sequence (O43186 whole entry): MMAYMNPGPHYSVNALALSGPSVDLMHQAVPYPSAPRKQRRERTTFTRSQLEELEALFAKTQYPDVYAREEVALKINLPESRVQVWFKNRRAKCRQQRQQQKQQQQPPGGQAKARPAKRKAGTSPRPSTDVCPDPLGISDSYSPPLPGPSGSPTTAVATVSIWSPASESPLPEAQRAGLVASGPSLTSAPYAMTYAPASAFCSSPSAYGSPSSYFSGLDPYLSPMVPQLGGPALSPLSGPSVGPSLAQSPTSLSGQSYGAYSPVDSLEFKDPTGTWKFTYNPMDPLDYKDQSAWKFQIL
# Method in brief: as §1
# ETV1 = ETV1 (Homo sapiens, UniProt P50549 1-477); details: protein: recombinant; tags: N-terminal GST; dsDNA, one strand shown
# ETV1, sequence (P50549 whole entry): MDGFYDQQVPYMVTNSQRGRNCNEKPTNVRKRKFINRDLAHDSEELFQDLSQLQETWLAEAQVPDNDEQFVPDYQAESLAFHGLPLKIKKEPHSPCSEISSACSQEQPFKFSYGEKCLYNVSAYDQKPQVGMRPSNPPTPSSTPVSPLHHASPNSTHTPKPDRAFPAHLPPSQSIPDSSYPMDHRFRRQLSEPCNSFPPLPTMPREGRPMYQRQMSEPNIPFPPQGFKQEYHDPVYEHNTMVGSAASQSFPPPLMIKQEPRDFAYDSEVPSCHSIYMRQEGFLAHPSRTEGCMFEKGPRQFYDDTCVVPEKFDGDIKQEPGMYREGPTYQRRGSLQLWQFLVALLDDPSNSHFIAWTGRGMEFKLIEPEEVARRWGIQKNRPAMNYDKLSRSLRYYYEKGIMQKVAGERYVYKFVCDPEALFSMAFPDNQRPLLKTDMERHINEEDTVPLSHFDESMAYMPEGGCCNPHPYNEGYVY
# Method in brief: as §1
# ERF = target: T6, ERF (Homo sapiens, UniProt P50548 1-548); details: protein: recombinant; tags: N-terminal GST; dsDNA, one strand shown
# T6 sequence: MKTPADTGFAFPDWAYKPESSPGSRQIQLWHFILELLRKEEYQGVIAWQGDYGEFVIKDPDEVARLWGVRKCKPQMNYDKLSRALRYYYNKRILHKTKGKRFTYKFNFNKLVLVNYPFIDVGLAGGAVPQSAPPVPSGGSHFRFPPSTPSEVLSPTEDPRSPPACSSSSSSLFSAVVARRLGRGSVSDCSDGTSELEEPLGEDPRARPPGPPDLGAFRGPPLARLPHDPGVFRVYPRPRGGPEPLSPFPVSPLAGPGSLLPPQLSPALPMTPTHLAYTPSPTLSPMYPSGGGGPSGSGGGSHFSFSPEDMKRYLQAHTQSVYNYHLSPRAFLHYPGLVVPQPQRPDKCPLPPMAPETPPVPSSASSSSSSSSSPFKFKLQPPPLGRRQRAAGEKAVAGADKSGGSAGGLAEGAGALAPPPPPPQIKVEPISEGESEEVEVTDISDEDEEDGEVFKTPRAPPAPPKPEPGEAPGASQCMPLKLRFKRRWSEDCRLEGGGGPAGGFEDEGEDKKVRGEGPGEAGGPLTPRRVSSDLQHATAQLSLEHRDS
# Method in brief: as §1
# ETV3L = target: T7, ETV3L (Homo sapiens, UniProt Q6ZN32 1-361); details: protein: recombinant; tags: N-terminal GST; dsDNA, one strand shown
# T7 sequence: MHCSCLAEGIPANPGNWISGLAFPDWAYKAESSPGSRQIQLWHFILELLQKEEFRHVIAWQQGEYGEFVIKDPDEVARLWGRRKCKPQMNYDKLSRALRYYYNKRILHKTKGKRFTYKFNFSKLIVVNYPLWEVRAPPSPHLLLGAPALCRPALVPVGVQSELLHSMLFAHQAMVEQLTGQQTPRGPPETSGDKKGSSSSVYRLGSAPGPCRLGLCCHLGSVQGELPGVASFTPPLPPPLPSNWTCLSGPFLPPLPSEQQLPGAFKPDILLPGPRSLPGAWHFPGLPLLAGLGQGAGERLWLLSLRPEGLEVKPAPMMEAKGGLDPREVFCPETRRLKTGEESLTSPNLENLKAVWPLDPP
# Method in brief: as §1
# ETS2 = target: T8, ETS2 (Homo sapiens, UniProt P15036 1-469); details: protein: recombinant; tags: N-terminal GST; dsDNA, one strand shown
# T8 sequence: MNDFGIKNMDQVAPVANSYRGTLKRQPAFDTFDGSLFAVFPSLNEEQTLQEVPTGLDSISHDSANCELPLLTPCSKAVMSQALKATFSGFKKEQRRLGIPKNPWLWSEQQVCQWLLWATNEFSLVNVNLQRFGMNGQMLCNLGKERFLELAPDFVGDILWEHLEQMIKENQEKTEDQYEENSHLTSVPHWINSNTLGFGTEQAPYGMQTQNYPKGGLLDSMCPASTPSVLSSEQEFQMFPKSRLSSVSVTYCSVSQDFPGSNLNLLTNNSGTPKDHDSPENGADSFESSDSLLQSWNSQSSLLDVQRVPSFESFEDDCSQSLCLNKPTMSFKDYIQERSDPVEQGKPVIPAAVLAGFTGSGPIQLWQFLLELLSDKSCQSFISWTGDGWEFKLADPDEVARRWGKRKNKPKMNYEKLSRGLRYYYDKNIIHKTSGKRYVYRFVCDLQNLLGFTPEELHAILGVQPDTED
# Method in brief: as §1
# SPDEF = target: T9, SPDEF (Homo sapiens, UniProt O95238 1-335); details: protein: recombinant; tags: N-terminal GST; dsDNA, one strand shown
# T9 sequence: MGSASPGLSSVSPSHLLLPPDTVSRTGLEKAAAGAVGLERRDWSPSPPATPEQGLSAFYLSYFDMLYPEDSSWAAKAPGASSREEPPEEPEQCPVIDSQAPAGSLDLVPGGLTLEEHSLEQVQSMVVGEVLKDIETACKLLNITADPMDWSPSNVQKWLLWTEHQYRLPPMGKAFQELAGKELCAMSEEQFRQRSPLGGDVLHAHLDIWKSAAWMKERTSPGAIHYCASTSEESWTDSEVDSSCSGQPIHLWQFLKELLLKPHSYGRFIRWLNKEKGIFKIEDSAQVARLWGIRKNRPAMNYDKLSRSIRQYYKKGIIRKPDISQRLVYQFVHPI
# Method in brief: as §1
# ETV7 = target: T10, ETV7 (Homo sapiens, UniProt Q9Y603 1-341); details: protein: recombinant; tags: N-terminal GST; dsDNA, one strand shown
# T10 sequence: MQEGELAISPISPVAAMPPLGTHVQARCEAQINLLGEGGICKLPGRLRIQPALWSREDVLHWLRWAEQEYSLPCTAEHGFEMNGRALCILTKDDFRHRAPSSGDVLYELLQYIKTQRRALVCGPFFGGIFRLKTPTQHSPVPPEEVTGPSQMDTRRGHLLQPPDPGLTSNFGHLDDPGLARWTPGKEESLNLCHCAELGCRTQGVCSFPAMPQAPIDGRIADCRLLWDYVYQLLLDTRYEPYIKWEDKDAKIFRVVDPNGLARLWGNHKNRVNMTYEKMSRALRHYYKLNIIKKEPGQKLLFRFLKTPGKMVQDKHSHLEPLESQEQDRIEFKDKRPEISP
# Method in brief: as §1
# ELF5 = target: T11, ELF5 (Homo sapiens, UniProt Q9UKW6-2 1-255); details: protein: recombinant; tags: N-terminal GST; dsDNA, one strand shown
# T11 sequence: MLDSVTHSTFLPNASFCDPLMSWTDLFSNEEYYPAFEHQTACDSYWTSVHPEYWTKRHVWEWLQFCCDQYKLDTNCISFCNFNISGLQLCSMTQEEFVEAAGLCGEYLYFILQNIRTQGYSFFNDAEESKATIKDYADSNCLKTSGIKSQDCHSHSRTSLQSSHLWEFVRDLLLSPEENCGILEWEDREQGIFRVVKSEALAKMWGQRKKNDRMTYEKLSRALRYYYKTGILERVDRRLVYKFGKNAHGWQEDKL
# Method in brief: as §1
# ETV3 = target: T12, ETV3 (Homo sapiens, UniProt P41162-2 1-143); details: protein: recombinant; tags: N-terminal GST; dsDNA, one strand shown
# T12 sequence: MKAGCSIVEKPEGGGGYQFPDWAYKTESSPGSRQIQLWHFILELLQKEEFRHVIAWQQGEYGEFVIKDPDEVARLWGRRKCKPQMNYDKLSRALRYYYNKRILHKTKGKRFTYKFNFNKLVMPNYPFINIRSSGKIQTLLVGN
# Method in brief: as §1
# ETV6 = ETV6 (Homo sapiens, UniProt P41212 1-452); details: protein: recombinant; tags: N-terminal GST; dsDNA, one strand shown
# ETV6, sequence (P41212 whole entry): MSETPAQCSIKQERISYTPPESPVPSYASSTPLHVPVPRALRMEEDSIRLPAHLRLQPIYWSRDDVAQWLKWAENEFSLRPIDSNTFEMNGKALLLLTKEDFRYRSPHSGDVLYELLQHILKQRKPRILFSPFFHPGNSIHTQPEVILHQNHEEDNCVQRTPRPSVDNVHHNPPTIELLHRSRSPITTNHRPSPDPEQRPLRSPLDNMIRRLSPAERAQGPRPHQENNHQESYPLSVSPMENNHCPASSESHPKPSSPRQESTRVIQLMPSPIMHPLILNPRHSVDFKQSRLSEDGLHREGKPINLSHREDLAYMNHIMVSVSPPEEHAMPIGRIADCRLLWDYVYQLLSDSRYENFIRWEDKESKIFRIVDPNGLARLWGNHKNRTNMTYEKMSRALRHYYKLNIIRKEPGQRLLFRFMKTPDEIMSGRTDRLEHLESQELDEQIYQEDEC
# Method in brief: as §1
sequence,measurement,setting,value
TTCTGC,binding signal,FEV,"1.39 fold enrichment (6-mer frequency, TF over GST control)"
same,binding signal,ETV5,"1.46 fold enrichment (6-mer frequency, TF over GST control)"
same,binding signal,HSF1,"1.57 fold enrichment (6-mer frequency, TF over GST control)"
same,binding signal,SPIC,"1.37 fold enrichment (6-mer frequency, TF over GST control)"
same,binding signal,ELF4,"1.52 fold enrichment (6-mer frequency, TF over GST control)"
same,binding signal,ELK4,"1.65 fold enrichment (6-mer frequency, TF over GST control)"
same,binding signal,ETV2,"1.26 fold enrichment (6-mer frequency, TF over GST control)"
same,binding signal,ELF3,"1.54 fold enrichment (6-mer frequency, TF over GST control)"
same,binding signal,CRX,"1.36 fold enrichment (6-mer frequency, TF over GST control)"
same,binding signal,ETV1,"1.45 fold enrichment (6-mer frequency, TF over GST control)"
same,binding signal,ERF,"1.55 fold enrichment (6-mer frequency, TF over GST control)"
same,binding signal,ETV3L,"1.4 fold enrichment (6-mer frequency, TF over GST control)"
same,binding signal,ETS2,"1.33 fold enrichment (6-mer frequency, TF over GST control)"
same,binding signal,SPDEF,"1.38 fold enrichment (6-mer frequency, TF over GST control)"
same,binding signal,ETV7,"1.43 fold enrichment (6-mer frequency, TF over GST control)"
same,binding signal,ELF5,"1.38 fold enrichment (6-mer frequency, TF over GST control)"
same,binding signal,ETV3,"1.33 fold enrichment (6-mer frequency, TF over GST control)"
same,binding signal,ETV6,"1.47 fold enrichment (6-mer frequency, TF over GST control)"
